# From PubChem BioAssay
# In the library only some 7.9% were active in any assay of this set; here they are far more common.
# SW480 rereplic = induces DNA re-replication in SW480 colon adenocarcinoma cells | SW480 DNA re-replication, Hoechst DNA content imaging, 48 h | Potency, µM (top dose mostly 46.1 µM), for inactives: at the highest dose re-replication activation, most hits filed as activators | hit rate 1.8% among 340,000 | AID 624297; note: % of control where 0% means no effect; nearly all actives have a fitted effect of over 55% in size
#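 250 cells/well; 23 nL cpd via pin tool; 48 hr, 37 C, 5% CO2; Hoechst 40 min; imager read of total nuclear intensity, ex 405/em 500-530 nm.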
# HT1080NT lethal = kills 2HG-producing HT-1080-NT fibrosarcoma cells; HT-1080-NT fibrosarcoma viability, CellTiter-Glo ATP luminescence, 48 h; Potency, µM (top dose mostly 46.1 µM), inactives show top-dose activity, negative = less viability, actives largely listed as cytotoxic; hit rate 1.6% among 360,000;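 note: NT is the 2HG producing partner of a matched IDH1 knockdown line; 0% = DMSO-treated cells and -100% = media-only wells without cells; nearly all actives have a fitted effect of over 55% in size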
#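 Compounds were tested in concentration-response format on HT-1080-NT cells for 48 hours at 37 degrees C. Cell viability came from CellTiter-Glo luminescence; curves were classified by r2, response magnitude and activity.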
# HT1080 IDH1KD tx = kills HT-1080 cells with IDH1 knockdown. hit rate 2% among 360,000. AID 686971. HT-1080 IDH1 knockdown viability, ATP luminescence, 48 h. Potency, µM (series often up to 46.1 µM), without a hit: top-dose activity, negative = toxicity, actives largely listed as cytotoxic;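 note: 0% = DMSO wells and -100% = cell-free medium wells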
#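 Assay cells: HT-1080 with IDH1 knockdown, 750 per well, RPMI/5% FBS. Exposure: 48 h at 37 °C following 2 h pre-incubation. Read: CellTiter-Glo luminescence; fitted concentration-response, curve class assigned.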
# KB-V1 cytotox = kills drug-selected multidrug resistant KB-V1 cells; hit rate 3.4% among 400,000; KB-V1 MDR cells viability, CellTiter-Glo, 72 h; AID 1347076; Potency, µM (doses to about 46.1 µM), usual class: cytotoxic; note: % is set by controls: 0 for no effect and ±100 for the full control effect; nearly all actives have a fitted effect of over 60% in size
#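 KB-V1, DMEM (no phenol red) + 10% FBS; cpd pin-transferred, titration series; 72 h, 37 degrees C; CellTiter-Glo, luminescence. Data normalized, curve-fit.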
# KB-3-1 tox = kills parental KB-3-1 adenocarcinoma cells; AID 1347075; Potency, µM (top dose mostly 46.1 µM), hits mostly cytotoxic; hit rate 1.4% among 400,000; KB-3-1 viability, CellTiter-Glo ATP luminescence, 72 h; note: % is set by controls: 0 for no effect and ±100 for the full control effect; nearly all actives have a fitted effect of over 60% in size
#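 Here the drug-naive KB-3-1 line serves as comparator for MDR sub-line selectivity; cells received compound titrations, 72 h at 37 °C, then CellTiter-Glo readout.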
# MCF10A rerep = induces DNA re-replication in MCF 10a normal breast cells. MCF 10A DNA re-replication, Hoechst nuclear intensity, 48 h. Potency, µM (top dose mostly 46.1 µM), for the others: top-dose activity, positive = re-replication, most hits filed as activators. hit rate 2.9% among 350,000. AID 624296; note: % of control where 0% means no effect; nearly all actives have a fitted effect of over 50% in size
# * = called active by the depositor; i = inactive; ? = inconclusive; . = no result given; ! = not active in a repeat; [ ] = dose if it differs, or a comment. Calls come from the whole dose curve; as a rule, active = well fitted curve in the direction sought with a large enough effect; inconclusive = small, poorly fitted or top-dose-only effect, or another doubt; inactive = no such curve, though single readings can be large; an effect the other way counts as inactive or inconclusive. Potency is the fitted concentration of half-maximal effect.
SMILES,SW480 rereplic,HT1080NT lethal,HT1080 IDH1KD tx,KB-V1 cytotox,KB-3-1 tox,MCF10A rerep
Cc1ccc(-c2cc(C(=O)NCCCN3CCOCC3)c3ccc(Cl)c(C)c3n2)cc1,21µM*,-2%,1%,i,i,?
COc1cc2c(cc1OC)C(COc1ccccc1OC)N(C(C)=O)CC2 (stereo not given),-9%,3%,-1%,i,i,11%
CCCOc1cc(C)c(S(=O)(=O)NCCOC)cc1C,1%,-23%,-2%,18µM*,i,-2%
C=CCc1ccc(OCCOCCN(C)C)c(OC)c1,-2%,2%,7%,i,i,-3%
CCCCOC(=O)c1ccc(NC(=O)c2ccc3c(c2)CCN3S(C)(=O)=O)cc1,.,.,.,i,i,.
c1ccc(N2CCOCCOCCOCCOCCOCC2)cc1,-1%,1%,9%,i,i,-3%
CC(=O)N1c2ccc(S(=O)(=O)N3CCCC(C(=O)Nc4ccc(F)cc4)C3)cc2CC1C (stereo not given),-7%,-4%,-15%,i,i,-1%
CN(Cc1ccc(F)cc1)S(=O)(=O)c1ccc2[nH]c(=O)[nH]c2c1,.,3%,0%,i,i,.
CCOc1ccc(C(=O)/C=C/Nc2ccc(S(=O)(=O)N=C(N)N)cc2)cc1,?,?,18µM*,i,i,?
c1ccc2c(Nc3ccc(N4CCOCC4)cc3)nc(N3CCOCC3)nc2c1,?,?,?,?,i,?
CCCCNc1nc(=S)n(-c2ccccc2)c(C)c1C(C)=O,?,?,16µM*,i,?,?
COc1cc2nc(/C=C/c3cc(OC)c(OC)c(OC)c3)sc2cc1SC,?,?,?,10µM*,23µM*,?
COc1ccc(-c2ccc(C#N)c(SCC(=O)NCCc3ccccc3)n2)cc1OC,3%,1%,3%,i,i,9%
Cc1cc(=O)n(CC(=O)NCCC(C)C)c2c1c(C)nn2C,.,.,.,i,i,.
COc1ccc(NC(=O)C2Cc3c(-c4cccc(C(C)=O)c4)ccnc3O2)cn1 (stereo not given),.,?,3.3µM*,i,2.1µM*,.
O=C(Nc1ccccc1Cc1ccccc1)c1ccccc1NS(=O)(=O)c1ccc(Cl)s1,?,16µM*,?,2.6µM*,?,9.2µM*
COc1cccc(-c2csc(N3CCN(C(=S)Nc4ccc(Cl)cc4)CC3)n2)c1,-1%,-21%,0%,23µM*,i,18%
O=C(CN1C(=O)NC2(CCCCC2)C1=O)N1CCN(S(=O)(=O)c2ccc(Cl)s2)CC1,-30%,4%,-1%,i,i,2%
COc1ccc(C2=NN(C(=O)CN3CCCCC3)C(c3ccc(C)cc3)C2)cc1 (stereo not given),-10%,0%,-17%,?,i,-3%
CN(c1ccccc1)S(=O)(=O)c1cccc(NC(=O)Cn2cnc3ccccc3c2=O)c1,-2%,-20%,-9%[9.24 µM],23µM*,?,11%
O=C(NCc1ccccc1F)c1cccc(S(=O)(=O)N2CCCCC2)c1,15%,3%,-5%,4.1µM*,i,2%
COC(=O)c1ccc(CNC(=O)Cn2cnc3c(NCc4ccccc4)ncnc32)cc1,0%,-20%,-18%,i,?,26%
O=C(O)C(Cc1ccc(F)cc1)c1ccccc1 (stereo not given),-1%,10%,4%,i,i,-1%
COc1ccc(-c2noc(CN(C)S(=O)(=O)c3c(C)cc(C)cc3C)n2)cc1OC,.,.,.,?,i,.
Cc1ccc(NNC(=O)c2cc(C(C)(C)C)nn2Cc2ccccc2)cc1,-10%,-8%,-10%,i,12µM*,?
SMILES,SW480 rereplic,HT1080NT lethal,HT1080 IDH1KD tx,KB-V1 cytotox,KB-3-1 tox,MCF10A rerep
CCN(CC(=O)Nc1ccc2c(c1)OCCO2)S(=O)(=O)c1ccc(C)cc1,-4%,9%,4%,16µM*,i,13%
COc1cc(C(=O)NCCNc2nc3c(C)cccc3cc2C#N)cc(OC)c1OC,.,2%,12%,?,i,.
CC(=O)OC1c2c(ccc3ccc(=O)oc23)OC(C)(C)C1OC(=O)CC(C)C (stereo not given),-7%,-6%,-4%,12µM*,i,4%
N#C/C(=C/c1ccc(N2CCCCCC2)o1)c1ccc(Cl)cc1,13µM*,5.6µM*,2.2µM*,i,i,2.9µM*
Fc1ccccc1CNc1nc(NCC2CC2)nc2ccsc12,.,23µM*,21µM*,i,i,.
O=C(Nc1ccc2c(c1)OCCO2)C(c1ccnc2ccccc12)N1CCC(Cc2ccccc2)CC1 (stereo not given),.,-17%,-14%,i,i,.
Cc1ccc(Cl)cc1N1CCN(C(=O)c2ccc(NS(=O)(=O)c3c(C)noc3C)cc2)CC1,?,-21%,-25%,i,i,15µM*
COCCNc1oc(-c2ccc(C)cc2)nc1C#N,-173%,2%,10%,23µM*,i,2%
Cc1nn(-c2nc(-c3ccco3)cc(C(F)(F)F)n2)c(C)c1Br,-2%,29%,27%,i,i,0%
CCc1ccccc1N(CC)C(=O)C1CCN(c2ncnc3c2nc2n3CCCCC2)CC1,?,-5%,?,?,?,23µM*
CC1(C)CC(=O)C(N=Nc2cc(C(F)(F)F)ccc2Cl)=C(O)C1,-18%,4%,4%,i,i,0.52µM*
N=c1c2c(ncn1CCCO)Oc1ccc3ccccc3c1C2c1ccccc1 (stereo not given),-46%,?,?,i,i,24%
Cc1ccc(NC(=S)c2nc3ccccc3[nH]2)c(C)c1,1%,-19%,-24%,?,21µM*,?
CCCCC[n+]1ccn(-c2nc3ccccc3nc2[N-]S(=O)(=O)c2ccccc2)c1,-6%,-10%,-3%,i,i,2%
COc1ccc(N2CCC(CNC(=O)Nc3cccc(OC)c3)C2)cc1 (stereo not given),12%,-25%,-30%,21µM*,i,?
Cc1[nH]nc(N=CC2=C(O)CC(C)(C)CC2=O)c1-c1ccc(Cl)cc1,?,4%,1%,21µM*!,i,18µM*!
O=C(NC(=O)c1ccccc1O)c1ccc(C(F)(F)F)cc1,?,13µM*,15µM*,i,i,28%
COc1ccccc1-c1cc(NC=O)c2ncc(-c3cccc(C(F)(F)F)c3)n2c1,.,-9%,-6%,?,?,.
CC(=O)[C@@H]1[C@@H](C(=O)c2ccccc2)[C@]2(C(=O)Nc3ccccc32)[C@H]2C=Cc3cc(F)ccc3N12,?,-25%,-18%,?,?,21µM*
